Bioassay records from PubChem BioAssay.
TIM10 inh = TIM10 yeast growth inhibition; S. cerevisiae TIM10 strain growth, BacTiter-Glo luminescence, 24 h; inhibition, % at 10 µM; 1.4% of 330,000 active;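 active = inhibition of 40% or more at the single tested concentration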;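 note: wild-type TIM10 isogenic control strain grown at permissive 25 °C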
tim10-1 inh = tim10-1 yeast growth inhibition; AID 463190; S. cerevisiae tim10-1 ts strain growth, BacTiter-Glo, 24 h; 2.2% of 330,000 active; inhibition, % at 20 µM;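 active = inhibition of at least 40%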;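 note: mutant grown at 25 °C; 0% = DMSO wells with yeast and 100% = wells holding no yeast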
V-ATPase pH = alters yeast V-ATPase proton transport; S. cerevisiae, pHLuorin cytosolic pH fluorescence; response, % at 10 µM; 0.37% of 350,000 active; AID 504577; in the data active = response mostly above about 7.3%, no sharp cut-off; inactive = mostly below about 5.4%; note: actives read high
tim23-1 inh = inhibits growth of tim23-1 mutant yeast | S. cerevisiae tim23-1 growth, BacTiter-Glo luminescence, 24 h | inhibition, % at 20 µM | 1.3% of 330,000 active | AID 463212;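 active = growth inhibition of the mutant yeast at or above 50%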;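 note: temperature-sensitive mutant grown at 25 °C; plate controls were DMSO-treated mutant yeast for no effect and medium wells lacking yeast for full effect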
NALP1 yeast inh = blocks the NALP1 inflammasome reconstituted in yeast; inhibition, % at 10 µM; S. cerevisiae NALP1/ASC/caspase-1 growth, X-gal OD620, 72 h; AID 2071; 0.61% of 280,000 active; in the data active = inhibition mostly above about 24%, no sharp cut-off; inactive = mostly below about 32%
NLRP3 yeast inh = blocks the NALP3 inflammasome reconstituted in yeast; Yeast reconstituted NLRP3/ASC/caspase-1, beta-gal luminescence, 24 h; inhibition, % at 10 µM; 0.39% of 330,000 active;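 active = inhibition of 50% or more; inactive = inhibition below 50%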;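 note: plate controls were induced DMSO wells for no effect and uninduced yeast grown without galactose for full effect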
tim10-1 conf = tim10-1 yeast growth inhibition, confirmed; shares compounds with tim10-1 inh; S. cerevisiae tim10-1 ts strain growth, BacTiter-Glo, 24 h; inhibition, % at 20 µM; 56% of 7,400 active; AID 463213;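 active = inhibition of yeast growth at or above a set limit in either of two repeat tests at 20 µM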;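 note: tim10-1 mutant grown at permissive 25 °C to find synthetic lethal compounds; 0% = DMSO yeast wells and 100% = medium wells without yeast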
tim10 confirm = confirmation of TIM10 yeast growth inhibitors; inhibition, % at 10 µM; 63% of 4,600 active; shares compounds with TIM10 inh; S. cerevisiae tim10 strain growth, BacTiter-Glo luminescence, 24 h;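 active = inhibition of yeast growth at or above a set limit in either of two replicates at 10 µM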;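 note: this counterscreen used the strain with wild-type TIM10; 0% = yeast with DMSO and 100% = medium wells lacking yeast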
tim23-1 conf = tim23-1 yeast growth inhibition, confirmed | shares compounds with tim23-1 inh | S. cerevisiae tim23-1 growth, BacTiter-Glo luminescence, 24 h | inhibition, % at 20 µM | 83% of 4,400 active | AID 463218;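 active = inhibition above about 39% in either of two replicate wells at 20 µM, limit read from the data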;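 note: temperature-sensitive tim23-1 mutant grown at 25 °C; 0% = DMSO wells with yeast and 100% = medium wells without yeast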
An asterisk follows results filed as active; nt = no result shown. The list is not random: actives were taken first. Their share in the collection is about 4.2%.

SMILES	TIM10 inh	tim10-1 inh	V-ATPase pH	tim23-1 inh	NALP1 yeast inh	NLRP3 yeast inh	tim10-1 conf	tim10 confirm	tim23-1 conf
CCOCCCNC(=O)/C(C#N)=C/c1ccc(Cl)c([N+](=O)[O-])c1	66*	47*	4	86*	4	-3	73*	82*	88*
COc1ccc(CCNC(=O)C2CC(c3cccc(F)c3)=NO2)cc1 (configuration not stated)	13	17	2	31	nt	22	nt	nt	nt
Cc1cccc(-n2c(-c3ccc(Br)o3)n[nH]c2=S)c1	25	18	0	19	nt	12	nt	nt	nt
CC(=O)Oc1cccc(/C=C2\Sc3ccccc3C2=O)c1	33	44*	-4	86*	17	20	48*	nt	85*
CCC(C)Nc1nc(-c2cccc(OC)c2O)nc2ccccc12 (configuration not stated)	2	38	-2	22	15	15	nt	nt	nt
Fc1ccc(CSc2nnc(-c3cccnc3)n2Cc2ccco2)cc1	24	28	-3	15	27	-7	nt	nt	nt
COc1ccccc1-n1cnc2cc(NCc3cccs3)ccc21	45*	45*	1	56*	-7	18	27	-18	71*
O=[N+]([O-])c1ccc(Nc2c3ccccc3nc3ccccc23)cc1	49*	63*	-2	73*	-8	19	54*	50*	68*
O/N=C(\c1ccc(Cl)cc1)c1cc2ccccc2o1	53*	46*	9	67*	17	9	67*	60*	64*
Cc1sc(NC(=O)c2ccccc2)c(C(c2ccc(Cl)cc2)N2CCN(CCO)CC2)c1C (configuration not stated)	30	42*	0	52*	17	7	35*	nt	42*
Clc1ccc(-n2ncc3c(NCc4ccco4)ncnc32)cc1	13	23	4	16	12	16	nt	nt	nt
O=c1c2ccccc2sn1-c1ccccc1F	nt	nt	0	nt	nt	nt	nt	nt	nt
N#Cc1c(NC(=O)CSc2ncc(-c3ccccc3)n2CC2CCCO2)sc2c1CCCC2 (configuration not stated)	19	20	3	26	7	10	nt	nt	nt
Cc1cc([N+](=O)[O-])c2c(c1C)C1C=CCC1C(c1ccccn1)N2 (configuration not stated)	9	27	nt	25	-28	-3	nt	nt	nt
COC(=O)/C(=C/Nc1ccc(O)cc1)[N+](=O)[O-]	-4	4	6	1	1	2	nt	nt	nt
C/C(=N\Nc1ccc([N+](=O)[O-])cc1)c1ccc(O)cc1	24	44*	4	70*	-1	-5	19	nt	55*
Cc1cccc(Nc2c([N+](=O)[O-])c(=O)n(C)c3ccccc23)c1	-23	17	2	14	20	12	nt	nt	nt
O=C(c1cccs1)c1no[n+]([O-])c1C(=O)c1cccs1	-6	72*	2	81*	27	24	87*	nt	97*
O=C(/C(N=Nc1cccc([N+](=O)[O-])c1)=C(/O)c1ccc(Br)cc1)C(F)(F)F	27	62*	nt	62*	-7	48	62*	nt	73*
CCCN(CCC)C(=O)c1cc([N+](=O)[O-])cc2c1-c1ccc([N+](=O)[O-])cc1C2=C(C#N)C#N	11	67*	nt	74*	-11	7	67*	nt	75*
O=C(CCNC(=O)c1ccc(Br)cc1)Nc1cccc(S(=O)(=O)N2CCCCCC2)c1	-6	7	-3	8	nt	19	nt	nt	nt
COc1ccc(C(=O)NC(=S)Nc2ccccc2N2CCOCC2)cc1Br	27	35	-2	48	36	17	nt	nt	nt
NC(=O)c1ccsc1NC(=O)CCS(=O)(=O)c1ccccc1	-5	1	3	14	7	-7	nt	nt	nt
O=C(N/N=C/c1cc(Br)c(Br)o1)c1ccc2c(c1)OCCO2	57*	65*	2	53*	10	34	53*	59*	80*
CC(C)C(=O)N[C@H]1CCC2C3CC=C4C[C@@H](O)CC[C@]4(C)C3CC[C@@]21C (some centres not stated)	2	11	-2	20	nt	25	nt	nt	nt
